Sampled rows, rich in hits. Any-hit rate of the full collection: about 21%.
Shiga inhibitor – inhibitors of Shiga toxin in Vero cells | Vero cells, Shiga toxin protein synthesis inhibition reporter | inhibition, % at 38.7 µM | 290,000 tested, 9.2% active; in the data active means inhibition mostly above about 28%, no sharp cut-off; inactive means mostly below about 43%; further: 0% is about no effect
NS1 function inh – influenza NS1 inhibition. 270,000 tested, 0.4% active. AID 2326. Potency, µM (series often up to 46.1 µM), for the others: at the top dose activity, positive = more growth; further: potency means the concentration at half of the fitted maximal effect; actives are rising curves; nearly all actives have a fitted effect of over 50% in size
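Growth recovery, yeast-based: influenza A NS1 expressed in S. cerevisiae causes slow growth, and suppressors are detected by OD600. The parent strain without NS1 is used as positive control.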
SARS PLpro yeast – SARS-CoV PLP inhibition in yeast. S. cerevisiae expressing SARS-CoV PLpro, growth rescue. 330,000 tested, 0.19% active. Potency, µM (top dose mostly 32.9 µM), for the others: at the top dose activity, positive = growth rescue, usual class: activators; further: potency means the concentration at half of the fitted maximal effect; 0% is about no effect; nearly all actives have a fitted effect of over 55% in size
Cycloheximide cs – counter-screen hit for Shiga toxin inhibitors, cycloheximide; cell reporter, cycloheximide protein synthesis inhibition counterscreen; max response, %; 300,000 tested, 12% active; AID 2314; in the data active means max response mostly above about 13%, no sharp cut-off; inactive means mostly below about 14%; further: read at 38.3 µM for the half of the compounds with a filed dose; 0% is about no effect
Pf growth 96h – P. falciparum growth inhibition at 96 hours; P. falciparum luciferase reporter growth, 96 h; Potency, µM (series often up to 28.7 µM), without a hit: top-dose activity change, negative = inhibition, hits mostly inhibitors; 320,000 tested, 6.9% active; AID 504834; active means well fitted inhibition curve with a large enough effect; inconclusive means small, poorly fitted or top-dose-only effect, or another doubt; inactive means no such curve, though single readings can be large or run the other way; further: potency means the concentration at half of the fitted maximal effect; on the % scale 0 is the no-effect control and ±100 the full control effect
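P. falciparum expressing integrated firefly luciferase grown in erythrocytes (2% hematocrit, 0.05% parasitemia final) with compounds for 96 hours at 37 C, 5% CO2. Growth inhibition read as loss of luminescence after adding luciferase detection reagent.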
Pf growth 48h – inhibits P. falciparum growth in the first generation, 48 h; Potency, µM (highest dose often 28.7 µM), for inactives: at the highest dose activity change, negative = inhibition, hits mostly inhibitors; 310,000 tested, 5.9% active; AID 504832; P. falciparum luciferase growth in erythrocytes, 48 h; active means well fitted inhibition curve with a large enough effect; inconclusive means small, poorly fitted or top-dose-only effect, or another doubt; inactive means no such curve, though single readings can be large or run the other way; further: potency means the concentration at half of the fitted maximal effect; on the % scale 0 is the no-effect control and ±100 the full control effect
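Compounds are pin-transferred into medium, infected erythrocytes (2% hematocrit, 0.1% parasitemia final) are added, and plates sit one parasite generation at 37 C in 5% CO2. Detection reagent is then added and luminescence measured.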
Active calls of the source: *; ? = inconclusive; . = no result shown; [ ] = dose if it differs, or a comment. Unless noted, the call rests on the fitted dose curve.

SMILES	Shiga inhibitor	NS1 function inh	SARS PLpro yeast	Cycloheximide cs	Pf growth 96h	Pf growth 48h
O=C(COc1ccc(Br)cc1)OCC(=O)N1CCOCC1	.	.	-3%	.	.	.
O=C(CSc1n[nH]c(-c2ccccc2)n1)NC(=O)NCc1ccco1	9	4%	-1%	2	?	4%
COc1ccc([C@@H]2C[C@@H](c3ccccc3)Oc3cc(C)cc(C)c32)cc1	1	-4%	-2%	-5	?	?
O=C(NC(=S)NCC1CCCO1)c1ccccc1[N+](=O)[O-] (stereo not given)	12	4%	2%	2	-29%	8%
CCN1CCN(c2nc3c(C)cccn3c(=O)c2/C=C(\C#N)S(=O)(=O)c2ccc(C)cc2)CC1	16	-2%	-1%	-4	4.1µM*	13%
FC(F)(F)c1cccc(CNC(=S)Nc2ccccc2)c1	26	-1%	1%	11	?	?
COc1ccc(CN(C(=O)c2cc3ccccc3oc2=O)C2CCS(=O)(=O)C2)cc1OC (stereo not given)	98*	-4%	-2%	45*	38%	15%
CC(=O)Nc1ccc(OCC(=O)NCCc2ccc(Cl)cc2)cc1	-18	-11%	?	-2	13µM*	24%
Cc1cccc(Nc2nc(-c3ccc(O)c(O)c3)cs2)n1	85*	25%	-6%	42*	?	-35%
CC1CCN(S(=O)(=O)c2ccc(C(=O)N3CCCC3C(=O)O)cc2)CC1 (stereo not given)	.	.	-6%	.	15%	-7%
CCCc1cc(=O)oc2cc(C)cc(OC(C)C(=O)NCc3ccncc3)c12 (stereo not given)	11	-11%	3%	-4	2.9µM*	3.3µM*
CC(C)CCn1c(=O)c2ccccc2n2c(CN3CCOCC3)nnc12	-23	.	-3%	5	-10%	-25%
COc1ccc(N2CCN(C(=O)COC(=O)c3cnccn3)CC2)cc1	.	.	-1%	.	3%	-3%
Cc1ccc(NC2=CC(=O)CC(C)(C)C2)cc1Cl	26	1%	4%	8	16%	-19%
CCC(C)c1ccc(S(=O)(=O)N2CCN(S(=O)(=O)c3ccc(NC(C)=O)cc3)CC2)cc1 (stereo not given)	8	14%	11%	-4	?	-8%
CCOC(=O)c1ccc(-c2ccc3c(=O)c4ccccc4n(C)c3c2)cc1F	-5	16%	-13%	11	2%	87%
CC(NS(=O)(=O)c1cccc(Cl)c1)C(=O)Nc1ccc(-c2nc3ccccc3s2)cc1 (stereo not given)	44	9%	-1%	38*	.	?
COc1ccc(Nc2cc(C)nc3ncnn23)cc1Cl	-7	2%	-8%	0	?	?
CC1Cc2cc(S(=O)(=O)N3CCCC(C(=O)N4CCCCC4)C3)ccc2N1C(=O)C1CC1 (stereo not given)	-2	-24%	-3%	-2	13µM*	13µM*
C[C@]12CCC(=O)C=C1CCC1C2CC[C@@]2(C)C1CCC21OCCO1 (stereo not given in full)	.	.	-6%	.	.	.
Cn1c(SCC(=O)NNC(=O)c2ccccc2O)nnc1-c1ccccc1	-3	-2%	?	10	33%	3%
O=C(CN1C(=O)NC2(CCc3ccccc32)C1=O)Nc1cc(C(F)(F)F)ccc1N1CCOCC1 (stereo not given)	-3	-3%	3%	-4	?	?
O=C(NCCCO)C(=O)NCc1ccncc1	-3	.	2%	-4	?	2%
CCCc1nnc(NC(=O)c2cn(CC)c3cc(N4CCN(C)CC4)c(F)cc3c2=O)s1	-7	3%	1%	-1	1.2µM*	0.37µM*
CCOc1cc(/C=N/NC(=O)c2cccnc2)ccc1OCC(=O)N(C)C	5	.	0%	5	33%	0%
SMILES	Shiga inhibitor	NS1 function inh	SARS PLpro yeast	Cycloheximide cs	Pf growth 96h	Pf growth 48h
CC(C)Oc1cccc(C(=O)N/N=C/c2coc3ccccc3c2=O)c1	-6	13%	21%	-1	?	17%
O=C(NC(=S)Nc1cccc(Cl)c1Cl)C1CC1	14	-19%	-1%	14	3%	12µM*
Cc1cc[n+]2c3c(cccc13)CCC2	-13	-1%	6%	-1	.	3.7µM*
Cc1ccc(NS(=O)(=O)c2cc([N+](=O)[O-])ccc2NNC(=S)Nc2cc(C)ccc2C)c(C)c1	-13	13µM*	6%	5	9.3µM*	15µM*
O=C(CN(Cc1ccccc1)S(=O)(=O)c1ccccc1)N/N=C/c1ccccc1C(=O)O	-14	4%	-1%	-3	?	5%
Cc1ccc(S(=O)(=O)N2CC(C)C(=O)CC2C)cc1 (stereo not given)	-17	-1%	-11%	-3	?	2%
CCCCOc1ccc(Nc2nc(C)cc(C)c2C#N)cc1	7	1%	-4%	-1	10µM*	7%
Cc1cc(-c2cc(N)n(-c3ccccc3)n2)c(C)n1C1CCCC1	40*	9%	1%	36*	34%	?
Cc1ccc(C)c2c1cc(C)c1nnc(SCC(=O)N3CCCc4ccccc43)n12	-21	3%	-2%	-10	48%	5%
CC(=O)c1c(C)[nH]c(C(=O)Nc2cc(F)ccc2C)c1C	-1	-24%	-9%	10	6%	0%
CCC(CC)C(=O)Nc1cc([N+](=O)[O-])ccc1Cl	-7	?	5%	-1	7.4µM*	-1%
CC1=NN(c2ccccc2)C(=O)C1(C)C	-22	-4%	-1%	2	9.3µM*	4%
Cc1nn(CC(=O)NC(C)CCc2ccccc2)c(=O)c2nn(-c3ccccc3)c(C)c12 (stereo not given)	-9	-5%	1%	-2	8%	7%
COc1cccc(CNC(=O)C(CCSC)NS(=O)(=O)c2ccc3c(c2)oc(=O)n3C)c1 (stereo not given)	-4	-3%	4%	-2	.	-4%
Cc1c(Br)c([N+](=O)[O-])nn1CC(=O)N1CCCc2ccccc21	28	0%	2%	14	2.3µM*	26%
C#CCOCCOCCOCCNc1nc(N2CCN(C(=O)CCCCCCCCCCNC(=O)[C@@H](CCC(=O)O)n3cc(CCCCCN)nn3)CC2)nc(N2CCN(C(=O)CCCCCCCCCCNC(=O)[C@H]([C@@H](C)CC)n3cc(CCCCCN)nn3)CC2)n1	.	.	2%	.	1.5µM*	2.1µM*
O=C(NNC(=O)c1sccc1-n1cccc1)c1ccc(Cl)cc1	-8	0%	2%	0	0.33µM*	?
CN(C)c1ccc(/C=N/NC(=O)c2cnc3ccccc3c2)cc1	4	-8%	0%	0	?	?
O=C(CSc1nc2ccccc2[nH]1)Nc1c(F)c(F)c(F)c(F)c1F	1	.	-2%	11	-21%	34%
CCOC(=O)C1=C(c2ccccc2)N2CCS(=O)(=O)N=C2S1	-3	9%	-7%	-1	10µM*	-1%
Cc1cc(C)c(S(=O)(=O)c2ccccc2)c(OC(=O)c2c(Cl)cc(Cl)cc2Cl)n1	-7	17%	-10%	14	14%	3.7µM*
CCOC(=O)c1cc2cc(OC)ccc2[nH]1	110*	11%	0%	49*	109%	189%
O=C(CNC(=O)c1ccccc1)N=Nc1c(O)[nH]c2ccc(Br)cc12	-6	-10%	-7%	-5	10%	14%
CCC(C)NC(=O)COCc1cc(-c2ccc3c(c2)OCO3)on1 (stereo not given)	23	3%	0%	1	1%	2%[0.00184 µM]

Compound activity from PubChem.
